Compounds with a hit are over-represented: about 18% of the library has one in this group of screens.
CtBP-E1A inh: qHTS Assay for Inhibitors of the CtBP/E1A Interaction | activity change, % (test concentration not listed) | CtBP / adenovirus E1A interaction (AlphaScreen) | hit rate 0.49% among 340,000 | AID 651724, 2012 | AlphaScreen GST-E1A/His-CtBP binding, 1536-well; active compounds read low; in the data active means activity change below about -65%; inconclusive means mostly about -30% to -63%
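Protein mix (5X: 125 nM each GST-E1A, His-CtBP) was incubated with pinned compound 2 h at 37 deg C in dark, in 50 mM Tris pH 8.0 buffer with 300 mM NaCl. Glutathione donor and nickel acceptor beads followed; AlphaScreen signal read after 1 h.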
TDP1 block: qHTS Assay for Inhibitors of Tyrosyl-DNA Phosphodiesterase (TDP1). recombinant TDP1, AlphaScreen DNA substrate cleavage. Potency, µM (top dose mostly 130 µM), for inactives: at the highest dose activity change, negative = inhibition, actives largely listed as inhibitors. hit rate 0.28% among 350,000; further: potency means the concentration at half of the fitted maximal effect; nearly all actives have a fitted effect of over 40% in size
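Signal: AlphaScreen proximity between streptavidin donor and anti-FITC acceptor beads on intact substrate. Reaction: Tdp1 1 nM, substrate 15 nM final, 5 min RT after 15 min compound preincubation.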
IL-1B inflam inh: qHTS for Inhibitors of Inflammasome Signaling: IL-1-beta AlphaLISA Primary Screen. THP-1 LPS/ATP IL-1B secretion, AlphaLISA, 16 h; active compounds read low. activity change, % at 57.5 µM. hit rate 4.7% among 360,000. AID 743279, 2014; in the data active means activity change below about -50%; inconclusive means mostly about -30% to -49%
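Secreted IL-1B measured by AlphaLISA bead assay after 16 h compound exposure of THP-1 cells; compounds (final up to 57.5 uM) added 1 h before LPS (250 ng/mL) and ATP (1.25 mM) stimulation; lower signal means less secretion.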
TDP1 cell CPT: qHTS for Inhibitors of human tyrosyl-DNA phosphodiesterase 1 (TDP1): qHTS in cells in presence of CPT; hit rate 12% among 420,000; Potency, µM (top dose mostly 46.2 µM), for the others: top-dose activity change, negative = growth inhibition, hits mostly inhibitors; chicken DT40 Tdp1-/-;hTDP1 cells + 20 nM CPT, ATP luminescence, 48 h; further: potency means the concentration at half of the fitted maximal effect; nearly all actives have a fitted effect of over 55% in size
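Cell growth measured by CellTiter-Glo luminescence after a minimum 48 h, 37 C compound exposure with 20 nM CPT in Tdp1-knockout DT40 cells stably expressing hTDP1, seeded 400/well; qHTS titration format.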
Six1-Eya2 blk: qHTS Assay for Inhibitors of the Six1/Eya2 Interaction | Homeobox protein SIX1 (Homo sapiens) + Protein phosphatase EYA2 (Homo sapiens), … | AlphaScreen GST-Six1/His-Eya2 binding, biochemical; active compounds read low | activity change, % (no concentration beside the values) | hit rate 0.56% among 360,000 | AID 651725, 2012; in the data active means activity change below about -65%; inconclusive means mostly about -30% to -63%
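Homogeneous AlphaScreen proximity assay pairing GST-Six1 with His-tagged Eya2 (added as 5X mix: 250 nM and 500 nM) in 50 mM Tris pH 8.0, 300 mM NaCl, 1 mM TCEP. Glutathione donor and nickel acceptor beads; 1 h, 37 °C, dark.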
DT40 TDP1 no CPT: qHTS for Inhibitors of human tyrosyl-DNA phosphodiesterase 1 (TDP1): qHTS in cells in absence of CPT; Potency, µM (titrated, usually from 46.2 µM), for the others: at the top dose activity change, negative = growth inhibition, usual class: inhibitors; AID 686978, 2013; hit rate 15% among 420,000; DT40 Tdp1-/- hTDP1 cells, no CPT, ATP luminescence, 48 h; further: potency means the concentration at half of the fitted maximal effect; nearly all actives have a fitted effect of over 55% in size
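Growth of hTDP1-complemented DT40 Tdp1-knockout cells is measured by ATP luminescence after at least 48 hr compound exposure at 37 °C, with DMSO substituting for the 20 nM CPT used in the parallel screen.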
The depositor's hits bear a star; ? = inconclusive; nt = not tested or not shown. Unless noted, the call rests on the fitted dose curve; in most records, active means well fitted curve in the direction sought with a large enough effect; inconclusive means small, poorly fitted or top-dose-only effect, or another doubt; inactive means no such curve, though single readings can be large; an effect the other way counts as inactive or inconclusive. On the % scale 0 is the no-effect control and ±100 the full control effect.

SMILES	CtBP-E1A inh	TDP1 block	IL-1B inflam inh	TDP1 cell CPT	Six1-Eya2 blk	DT40 TDP1 no CPT
CCN(CC)CCNC(=O)CS(=O)Cc1nc(-c2ccccc2Cl)oc1C (centres undefined)	18.2	0.0%	-1.5	-14.4%	-2.0	-7.1%
C=CCn1c(O)c(N=O)c2cc(C)ccc21	-18.0	7.3%	-51.6*	-33.3%	5.6	?
COc1ccc(N(CC(=O)NC2CCCC2)C(=O)CCC(=O)Nc2cc(C)on2)cc1OC	-12.3	11.9%	15.1	1.1%	3.2	-18.8%
CCCN1C(=O)SC(CC(=O)Nc2ccc(Br)cc2)C1=O (centres undefined)	1.9	5.7%	-0.9	?	4.4	12.6µM*
Cc1ccccc1Nc1cc(C(=O)NCC2CCCO2)c2ccccc2n1 (centres undefined)	8.5	3.6%	17.2	18.4µM*	1.3	?
CN(C)CCN(Cc1ccco1)C(=O)c1oc2ccccc2c1NC(=O)c1cccc(F)c1	nt	7.4%	nt	?	nt	?
COc1ccccc1NC(=O)c1c(-c2ccc(C)cc2)nnc2ccccc12	nt	5.3%	nt	18.4µM*	nt	?
COc1ccc(N(CC(=O)Nc2ccc3c(c2)OCO3)S(=O)(=O)c2ccccc2)c(OC)c1	-19.7	3.1%	-17.3	20.6µM*	-16.8	18.4µM*
CN1C2=CC=CC=CC2=[N+](C)C12C([N+](=O)[O-])=CC(=[N+]([O-])[O-])C=C2[N+](=O)[O-] (centres undefined)	-5.4	nt	nt	?	-0.8	2.06µM*
CCOc1ccc(Br)cc1C1=CC(=O)C[C@H](c2ccc(OC)cc2)C1	4.3	0.0%	68.5	4.61µM*	-6.9	2.91µM*
Cc1ccc(C)c(NC(=O)c2cnn3ccccc23)c1	2.8	-1.3%	39.5	5.8µM*	-4.3	11.6µM*
Cc1n[nH]c(=O)nc1NCCN(C)C	-0.5	1.0%	5.3	-18.8%	2.3	-2.8%
Cc1cc(/C=C(\C#N)C(=O)NCc2ccco2)c(C)[nH]1	-6.4	-7.7%	-50.7*	-9.0%	-13.9	-9.3%
COC(=O)c1ccc(NS(=O)(=O)c2ccc3c(c2)n(C)c(=O)n3C)cc1	-0.3	nt	14.3	-21.6%	-12.6	?
Cc1sc2nc(CN3CCCCC3)nc(N3CCN(C(=O)c4ccco4)CC3)c2c1C	-7.8	6.3%	8.2	?	-6.6	-4.4%
CC1CN(C(=O)CCC(=O)NCc2ccc(F)cc2)c2ccccc2S1 (centres undefined)	0.3	nt	-14.4	-21.8%	4.0	-13.3%
COC(=O)C1=CN(c2ccc(OC)cc2)C(N)=C(C#N)C1c1ccccc1F (centres undefined)	2.5	nt	24.8	10.3µM*	-11.1	13µM*
CNCCOc1ccc(Cl)c(Cl)c1	-19.4	-6.0%	-24.0	?	-0.2	16.4µM*
CC(=O)N1N=C(c2ccc(Cl)cc2)CC1c1ccc([N+](=O)[O-])cc1 (centres undefined)	-13.6	nt	-12.6	?	0.5	?
CC(C)(C)C1=CC(=Nc2ccccc2N)C=C(C(C)(C)C)C1=O	-79.3*	2.8%	-113.1*	?	-80.6*	?
CC(C)Cc1nnc(NC(=O)CCC(=O)N2CCN(c3ccc(Cl)cc3)CC2)s1	5.3	1.4%	?	20.6µM*	1.3	-16.5%
CCN1CCN(c2cc(C)c3cc(NC(=S)NCCN(C)C)ccc3n2)CC1	-5.5	nt	-51.8*	?	-5.1	20.6µM*
CC1(C)OC(=O)C2(Cc3ccccc3N3CCC(c4ccccc4)CC32)C(=O)O1 (centres undefined)	nt	2.3%	nt	-2.7%	nt	5.9%
CN1C(=O)Cc2cc(S(=O)(=O)NCc3ccccc3Cl)ccc21	nt	7.5%	nt	?	nt	?
Cc1ccc(S(=O)(=O)NC(C)C(=O)NC2CC2)cc1 (centres undefined)	3.4	2.6%	-2.1	1.7%	12.0	-2.7%
